Activation data for 21 compounds are collected here from PubChem BioAssay AID504904 (The Scripps Research Institute Molecular Screening Center, 2011).

The other results are listed elsewhere or left out. Values without a mark were called inactive. The source made the active and inactive calls. Cut-off read from the data, not from the text of the source: active = activation above about 18%; inactive = the rest.

The target of the assay is Mu-type opioid receptor (Homo sapiens) + Delta-type opioid receptor (Homo sapiens) (UniProt P35372+P41143). As to the kind of experiment: OPRM1-OPRD1 heterodimer formation agonism – cell-based, luminescence, confirmation (AID 504904).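 Note: 0% = vehicle-treated cells and 100% = reference agonist.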 The conditions noted are these: cells, MOR-DOR heterodimerization, luminescence complementation; at 9.3 µM; hits give high values.
Mu-type opioid receptor (Homo sapiens) + Delta-type opioid receptor (Homo sapiens), sequence (P35372 whole entry, looked up): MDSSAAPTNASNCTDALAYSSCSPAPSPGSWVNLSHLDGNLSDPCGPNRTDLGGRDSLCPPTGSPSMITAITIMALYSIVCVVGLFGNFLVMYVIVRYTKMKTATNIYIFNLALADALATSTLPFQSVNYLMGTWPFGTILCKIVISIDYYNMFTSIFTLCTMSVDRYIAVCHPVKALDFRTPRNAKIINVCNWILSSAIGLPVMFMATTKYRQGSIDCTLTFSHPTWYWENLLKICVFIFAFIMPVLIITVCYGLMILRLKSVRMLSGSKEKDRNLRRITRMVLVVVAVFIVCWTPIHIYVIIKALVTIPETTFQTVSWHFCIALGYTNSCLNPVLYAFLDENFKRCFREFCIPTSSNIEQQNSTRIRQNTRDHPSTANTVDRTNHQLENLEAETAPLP
Mu-type opioid receptor (Homo sapiens) + Delta-type opioid receptor (Homo sapiens), sequence (P41143 whole entry, looked up): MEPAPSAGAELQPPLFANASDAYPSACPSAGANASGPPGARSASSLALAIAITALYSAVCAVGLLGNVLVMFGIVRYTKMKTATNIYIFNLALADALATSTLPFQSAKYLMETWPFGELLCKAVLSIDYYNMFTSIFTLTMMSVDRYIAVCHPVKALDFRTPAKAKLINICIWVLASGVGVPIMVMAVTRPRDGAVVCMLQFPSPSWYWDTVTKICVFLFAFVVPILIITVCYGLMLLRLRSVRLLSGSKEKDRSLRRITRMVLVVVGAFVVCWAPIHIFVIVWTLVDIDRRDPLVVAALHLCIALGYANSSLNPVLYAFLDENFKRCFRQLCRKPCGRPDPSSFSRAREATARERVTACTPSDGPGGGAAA
With `CCOC(=O)C1(CC2CCCCO2)CCN(Cc2nc(-c3cccs3)oc2C)CC1` (stereo unspecified), the activation was 49.1% (active).
On to `CC(OC(=O)/C=C/c1ccccc1)C(=O)Nc1ccc(C(N)=O)cc1` (stereo unspecified), for which the activation was -2.09%.
With `CCC(C(=O)OCC(=O)Nc1ccc(C(=O)Nc2ccc(OC)cc2)cc1)c1ccccc1` (stereo unspecified) the figure was 4.73%; with `CCOC(=O)c1c(C)[nH]c2c1-c1ccccc1C(=O)C2=O`, 18.7% (active).
Next, `COc1ccc(SC[C@H](Cc2ccccc2)N2CCN(CCc3ccccc3)CCC2=O)cc1`: 28.3% (active); `CCCC(=O)NC(C)C(c1cccs1)N1CCN(c2ccccc2)CC1` (stereo unspecified): 36.7% (active).
Next, `COc1ccc(C2Nc3ccccc3C(=O)N2c2ccc(F)cc2)cc1Cn1nnc2ccccc21` (stereo unspecified): 0.83%; `CN(C)CCCN(C(=O)c1ccc(S(=O)(=O)N2CCCc3ccccc32)cc1)c1nc2ccc(F)cc2s1`: 8.38%.
For `COc1cc(/C=N/NC(=O)Nc2ccccc2)ccc1OCCOc1ccccc1C`, the activation was 17.1%.
Next, `C=C(C)COc1ccc(-c2n[nH]c(C)c2-c2ccccc2)c(O)c1`: 13.3%; `Cc1ccc(Nc2ccccc2N)cc1`: 3.92%.
Next, `CC(c1cccnc1)N(CCN(C)C)C(=O)Nc1ccc(Cl)c(Cl)c1` (stereo unspecified): -0.05%; `Cc1cc(C)cc(C(=O)N(CCc2ccccc2)C2=CC3CCC(C2)N3C)c1` (stereo unspecified): 137% (active).
With `COc1cccc(/C=N/Nc2cc(C)nc(-c3ccccc3O)n2)c1O` the figure was -1.59%; with `O=C(Nc1ccc(OC(F)(F)F)cc1)c1ccc2c(c1)no[n+]2[O-]`, 13.3%.
In the case of `CCNS(=O)(=O)c1ccc(NC(=O)Nc2cccc(OC)c2)cc1`, the activation was 3.23%.
For the compound `CC1CCCN(CCOCCOc2ccccc2-c2ccccc2)C1` (stereo unspecified), the activation is 1.28%.
Next, `COc1cc(C(=O)OC(C)C(=O)NCC2CCCCC2)cc(NC(=O)c2ccco2)c1OC` (stereo unspecified): 213% (active); `Cc1ccc(-n2c(SCC(=O)NCCC3=CCCCC3)nc3n[nH]c(C)c3c2=N)cc1Cl`: 2.44%.
With `N#C/C(=C(/O)COC(=O)COc1ccc(Cl)cc1)c1nc2ccccc2[nH]1` the figure was 13.4%; with `COc1ccc(-n2nnnc2-c2nc3ccccc3s2)cc1`, 3.47%.
